In PubChem BioAssay (NCATS):
Results filed as inconclusive are left out. Active and inactive are the calls of the source. Calls come from the whole dose curve; as a rule, active = well fitted activation curve with a large enough effect; inconclusive = small, poorly fitted or top-dose-only effect, or another doubt; inactive = no such curve, though single readings can be large or run the other way.

Assay: Cell Proliferation Assay against the TMD8 Cell Line (Caspase readout at 8 hrs) (AID 651713)
Conditions: TMD8 lymphoma cells, caspase activation luminescence; series mostly up to 46.1 µM; caspase activation: at the top concentration
Description: One class of targeted therapeutics showing early clinical success in killing of ABC DLBCL lines are small molecule inhibitors of the Bruton tyrosine kinase (BTK) 11. Thus, we chose to investigate what additional compounds, if any, would synergize with the BTK inhibitor Ibrutinib (PCI-32765).
Prior to any combination assays, using an NCATS developed oncology compound library called the Mechanism of Interrogation Plate (MIPE), two well studied ABC DLBCL lines (TMD8 and HBL1) were screened using a cell viability assay (CellTiterGlo) and a 12-point titration series for each single agent. These initial experiments offered insight into the concentration range that offered the best coverage of activity and non-activity to assure relevant data is generated. In addition to the viability signature associated with this library, we examined the apoptotic response of each agent versus the TMD8 line as judged by caspase 3/7 activation. Activity was assayed at both 8 and 16 hour time-points to gain an appreciation of which agents induced an apoptotic response in a reasonable timeframe from a therapeutic exposure perspective. MIPE was also assayed for single agent viability in a human mesenchymal stem cell (hMSC) line as a surrogate of each library members potential therapeutic index.
The combination plates were then generated by choosing 20 of the best compounds from this single agent screen and plated in the presence of the BTK inhibitor. The first analysis was carried out using 6x6 dose response blocks for each of the 20 compounds. […] In addition to the cell viability assay, the parallel caspase 3/7 activation and viability in hMSC assays were carried out in the 10x10 format.
A total of 500 log growing TMD8 cells are seeded per well in 5 uL of a RPMI with glutamine (or Glutamax), without phenol red plus 5% FBS and 1X Pen/Strep into 1536 -solid white high base tissue culture treated Greiner One Bio Plates (789173-F) using a multidrop combi dispenser and a small sterile cassette. Compounds and controls totaling 23nL per well (negative control DMSO and positive control 9.2 uM Bortezomib-final) are immediately added to the plates using a 1536 head pin tool from Kalypsys. The plates are then covered with stainless steel gasket lids from Kalypsys and incubated for either 8 hours at 37C under 95% relative humidity with 5% CO2. After the desired incubation time, the plates are removed and allowed to reach room temperature before 3 uL of the Caspase Glo reagent (Promega) is added using an Aurora Flying Reagent Dispenser Bioraptor. The plates are then spun at 1000 rpms to remove bubbles and incubated for 15 minutes at room temperature before read on a ViewLux using a luminescent filter with a 10 second exposure. The relative luciferase units are used to calculated percent activity using DMSO as 0% and Bortezomib as 100%.

Compound | caspase activation
O=C1CCCC2=C1C(c1[nH]ncc1Cl)N=C(Nc1nc3ccccc3o1)N2 (stereo not given) | 14.8% (inactive)
CCN(CCCO)CCCOc1ccc2c(Nc3cc(CC(=O)Nc4cccc(F)c4)[nH]n3)ncnc2c1 | 4.78% (inactive)
O=C(O)CCc1ccc(NCc2cccc(Oc3ccccc3)c2)cc1 | -9.66% (inactive)
COc1ccc(-c2ccc3c(N4CCOC[C@H]4C)nc(N4CCOC[C@H]4C)nc3n2)cc1CO | 12.7% (inactive)
COc1ccc2nc(S(=O)Cc3ncc(C)c(OC)c3C)[nH]c2c1 (stereo not given) | -49.1% (inactive)
COc1cc2nccc(Oc3ccc(NC(=O)NC4CC4)c(Cl)c3)c2cc1C(N)=O | 28.2% (inactive)
CCCS(=O)(=O)Nc1ccc(F)c(C(=O)c2c[nH]c3ncc(Cl)cc23)c1F | 14.5% (inactive)
Cc1cc(C=c2sc3nc4ccccc4n3c2=O)c(C)n1-c1ccccc1 | -77.5% (inactive)
CCCCCCCc1ccc(CCc2cccc(O)c2C(=O)O)cc1 | -2.31% (inactive)
Cc1oncc1C(=O)Nc1ccc(C(F)(F)F)cc1 | -50.5% (inactive)
CNC(=O)c1ccc(C)c(-n2c(C)cc(OCc3ccc(F)cc3F)c(Br)c2=O)c1 | -8.08% (inactive)
COc1ccccc1-c1cccc(-c2c(O)c3cc(C#N)c(Cl)cc3[nH]c2=O)c1 | -15.2% (inactive)
CC(=O)NC(C)c1ccc(Oc2ccc(OC(C)C)cc2)cc1 (stereo not given) | 9.84% (inactive)
COc1c(Cl)cc2c([nH]c3cnccc32)c1NC(=O)c1cccnc1C | 2.67% (inactive)
Cc1ccnc(NS(=O)(=O)c2ccc(NC(=O)Nc3ccc(S(=O)(=O)Nc4nccc(C)n4)cc3)cc2)n1 | 3.83% (inactive)
COc1cc(Nc2ncc3c(n2)-c2ccc(Cl)cc2C(c2c(F)cccc2OC)=NC3)ccc1C(=O)O | 24.2% (inactive)
c1ccc(-c2nn3c(c2-c2ccnc4cc(OCCN5CCOCC5)ccc24)CCC3)nc1 | 15.4% (inactive)
CC(c1cc2ccccc2s1)N(O)C(N)=O (stereo not given) | 19.3% [at 92.2 µM] (inactive)
Clc1ccc(Nc2nnc(Cc3ccncc3)c3ccccc23)cc1 | 24.6% (inactive)
Cc1cc(-c2nnc3n2CCCCC3)c(C)n1-c1ccc(F)cc1 | -42.3% (inactive)

Compound | caspase activation
CNC(=O)c1ccccc1Sc1ccc2c(/C=C/c3ccccn3)n[nH]c2c1 | -37.5% (inactive)
O=c1ncn2nc(Sc3ccc(F)cc3F)ccc2c1-c1c(Cl)cccc1Cl | 16.9% (inactive)
CCN(c1ccccc1)c1cc(NC)[n+](C)c(C)n1 | -0.0318% (inactive)
C[C@]12CC[C@H](O)CC1=CC[C@@H]1[C@H]2CC[C@]2(C)C(c3cccnc3)=CC[C@H]12 | 5.61% (inactive)
CC[C@@H](C)[C@H](NC(=O)[C@H](CC1CCCCC1)NC(=O)c1ccno1)C(=O)N1CCC2(CCc3ccccc32)CC1 | -14% (inactive)
CCc1cc(Nc2nccc(-c3c(-c4ccc(OC)c(C(=O)Nc5c(F)cccc5F)c4)nc4ccccn34)n2)c(OC)cc1N1CCC(N2CCN(S(C)(=O)=O)CC2)CC1 | -11% (inactive)
O=C(OCC#CCSc1nnc(-c2ccc3ccccc3c2)o1)c1cc2ccccc2s1 | -16.5% (inactive)
Cc1csc(NC(=O)c2sc3nc4c(c(C(F)(F)F)c3c2N)CCC4)n1 | -26.3% (inactive)
Cc1cc(Nc2nc(N[C@@H](C)c3ncc(F)cn3)ncc2Cl)n[nH]1 | -5.19% (inactive)
COc1ccc(-c2c(-c3ccc(O)cc3O)n[nH]c2C)cc1 | 23.2% (inactive)
COc1cc(F)c(F)c(Nc2ccc(I)cc2F)c1NS(=O)(=O)C1(C[C@H](O)CO)CC1 | 6.93% (inactive)
Cc1n[nH]c(C)c1Cc1sc2c(c1C(=O)N1C[C@H](O)CO1)c(=O)n(C)c(=O)n2CC(C)C | 10.9% (inactive)
Cc1cccc(-c2[nH]c(C(C)(C)C)nc2-c2ccc3nccnc3c2)n1 | -3.8% (inactive)
CCOC(=O)C1=C[C@@]2(CC)CCCN3CCc4c(n1c1ccccc41)[C@H]32 | -55% [at 29.8 µM] (inactive)
Nc1cccc(S(=O)(=O)N2CCCN(S(=O)(=O)c3ccc4c(c3)OCCO4)CC2)c1 | -20% (inactive)
CCn1c(-c2nonc2N)nc2cnc(Oc3cccc(NC(=O)c4ccc(OCCN5CCOCC5)cc4)c3)cc21 | 17.1% (inactive)
COc1ccc2c3n(c(=NC(=O)c4cccnc4)nc2c1OC)CCN3 | 13.1% (inactive)
Nc1nc2[nH]cc(CCc3ccc(C(=O)N[C@@H](CCC(=O)O)C(=O)O)cc3)c2c(=O)[nH]1 | 9.48% (inactive)
Cc1cc(SCc2sc(-c3ccc(C(F)(F)F)cc3)nc2C)ccc1OCC(=O)O | -3.71% (inactive)
CC(C)c1onc(-c2c(Cl)cccc2Cl)c1COc1ccc(/C=C/c2cccc(C(=O)O)c2)c(Cl)c1 | -19.7% (inactive)
